The structures appear in SMILES notation. ± gives the standard deviation of the averaged measurements.

The subject of the assay is MDA-MB-231. Kind of assay: kynurenine production, fold change vs DMSO IFNg/TNF control; higher = more kynurenine produced (less inhibition). The settings on record: pre-treatment time: 18 h then 24 h IFNg/TNF. An outline of the steps:
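After trichloroacetic acid and p-dimethylaminobenzaldehyde treatment, supernatants were read at 492 nm, with 0–100 μM standards. These came from MDA-MB-231 cells (7 × 10^4/well, 96-well plates) pre-treated 18 h with natural products in 0.1% DMSO and then exposed 24 h to IFNγ (1 U/ml) and TNF (6.25 ng/ml) at 37°C. Values for kynurenine production are fold changes over same-plate cytokine-stimulated vehicle wells, averaged over duplicate plates in the first screening round.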
In the case of `C[C@H]1O[C@@H](O[C@H]2CC[C@@]3(C)[C@@H](CC[C@]4(C)[C@@H]3C=C[C@]35OC[C@@]6(CCC(C)(C)C[C@H]63)[C@@H](O)C[C@]54C)[C@]2(C)CO)[C@H](O)[C@@H](O[C@@H]2O[C@H](CO)[C@@H](O)[C@H](O)[C@H]2O)[C@H]1O` [Saikosaponin A] (compound dose: 10 uM), the kynurenine production turned out to be 0.824 ± 0.1.
To `CC(=O)OC1COC(OC2CCC34CC35CCC3(C)C(C6(C)CCC(C(C)(C)O)O6)C(O)CC3(C)C5CC(OC3OC(CO)C(O)C(O)C3O)C4C2(C)C)C(OC(C)=O)C1O` (stereo not given) [Isoastragaloside I] (compound dose: 10 uM) belongs 0.925 ± 0.059; to `Cc1ccc(C(C)C)cc2c(C)ccc1-2` [Guaiazulene] (compound dose: 10 uM), 0.915 ± 0.21; to `CC1(C)CC[C@]2(C(=O)O)[C@H](O)C[C@]3(C)C(=CC[C@@H]4[C@@]5(C)CC[C@H](O[C@@H]6O[C@H](CO)[C@@H](O)[C@H](O)[C@H]6O)C(C)(C)[C@@H]5CC[C@]43C)[C@@H]2C1` [Ecliptasaponin A] (compound dose: 10 uM), 0.88 ± 0.15.
Under `C=C(C)[C@@H]1CC=C(C)CC1` [(-)-Limonene] (compound dose: 10 uM) stands 0.935 ± 0.21.

The record behind these values is the supplement of paper PMC13094657.
